The results in this text go back to PubChem BioAssay (NCATS).

Inconclusive results are not listed. Values without a mark were called inactive. Calls of active or inactive are those of the source. Calls come from the whole dose curve; as a rule, active = well fitted curve in the direction sought with a large enough effect; inconclusive = small, poorly fitted or top-dose-only effect, or another doubt; inactive = no such curve, though single readings can be large; an effect the other way counts as inactive or inconclusive.

A short description of assay [1]: qHTS of pediatric cancer cell lines to identify multiple opportunities for drug repurposing: Primary screen for control Hh wild type fibroblast cells (AID 1347106).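 For activity change, negative = cytotoxic: series mostly up to about 46 µM; % is set by controls: 0 for no effect and ±100 for the full control effect; a drop in luminescence marks cytotoxicity and a rise apparent proliferation.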 Note: nearly all actives have a fitted effect of over 55% in size. A digest of the protocol: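 Cells (500-1,000/well) in growth media were settled 5 h at 37 degrees C, then given compounds for 48 h. Viability was read as CellTiter-Glo luminescence. Primary runs used MIPE at 11 points (0.78 nM-46 µM) and NPC at 8 points (0.59 nM-46 µM); follow-ups used 11 points.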
For orientation: qHTS replaces the single test concentration by a dilution series.

Assay [2] in a line: qHTS of pediatric cancer cell lines to identify multiple opportunities for drug repurposing: Primary screen for Rh30 cells (AID 1347107). For activity change, negative = cytotoxic: series mostly up to about 46 µM; % is set by controls: 0 for no effect and ±100 for the full control effect. Note: nearly all actives have a fitted effect of over 75% in size. In outline: (§1)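 Viability after 48 h compound treatment at 37C, 500-1,000 cells/well, read as ATP luminescence with CellTiter-Glo. Primary screens used 11-point (MIPE, 0.78 nM-46 µM) or 8-point (NPC, 0.59 nM-46 µM) final concentrations; follow-up screens used 11-point dilutions.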

Assay [3] in a line: qHTS of pediatric cancer cell lines to identify multiple opportunities for drug repurposing: Primary screen for Rh41 cells (AID 1347108).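 For activity change, negative = cytotoxic: series mostly up to about 46 µM; luminescence drop marks cytotoxic hits.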 Note: nearly all actives have a fitted effect of over 70% in size. In outline:
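Readout: CellTiter-Glo luminescence, 48 h treatment. Controls DMSO (neutral) and bortezomib 2.3 µM final (positive). Potency and efficacy taken from primary-screen concentration-response curves.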

Assay [4] in a line: qHTS of pediatric cancer cell lines to identify multiple opportunities for drug repurposing: Confirmatory screen for NB1643 cells (AID 1347109).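 For activity change, negative = cytotoxic: plate controls were DMSO for no effect and bortezomib for full effect.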 Note: nearly all actives have a fitted effect of over 45% in size. In outline: as §1
Assay [5] in a line: qHTS of pediatric cancer cell lines to identify multiple opportunities for drug repurposing: Confirmatory screen for A673 cells (AID 1347110). Note: nearly all actives have a fitted effect of over 65% in size. A digest of the protocol: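 Forty-eight-hour viability assay. Follow-up compounds ran at 11-point dilutions; positive control bortezomib at 2.3 uM final, neutral control DMSO.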
Assay [6] can be described thus: qHTS of pediatric cancer cell lines to identify multiple opportunities for drug repurposing: Confirmatory screen for BT-12 cells (AID 1347112). For activity change, negative = cytotoxic: % is set by controls: 0 for no effect and ±100 for the full control effect. Note: nearly all actives have a fitted effect of over 55% in size. A digest of the protocol: as §1
Assay [7] can be described thus: qHTS of pediatric cancer cell lines to identify multiple opportunities for drug repurposing: Confirmatory screen for SJ-GBM2 cells (AID 1347116). Note: nearly all actives have a fitted effect of over 60% in size. In outline: (§2)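 Viability measured as metabolically active cells via CellTiter-Glo luminescence following 48 hours of compound exposure, 11-point dilutions in confirmatory testing. 500-1,000 cells/well plated 5 hours before dosing; controls were DMSO and 2.3 µM bortezomib.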

A short description of assay [8]: qHTS of pediatric cancer cell lines to identify multiple opportunities for drug repurposing: Confirmatory screen for BT-37 cells (AID 1347117).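 For activity change, negative = cytotoxic: plate controls were DMSO for no effect and bortezomib for full effect.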 Note: nearly all actives have a fitted effect of over 55% in size. In outline: as §1
A short description of assay [9]: qHTS of pediatric cancer cell lines to identify multiple opportunities for drug repurposing: Confirmatory screen for MG 63 (6-TG R) cells (AID 1347119). Note: nearly all actives have a fitted effect of over 55% in size. A digest of the protocol:
as §1

The nature of assay [10]: qHTS of pediatric cancer cell lines to identify multiple opportunities for drug repurposing: Confirmatory screen for control Hh wild type fibroblast cells (AID 1347121). Note: nearly all actives have a fitted effect of over 70% in size. A digest of the protocol:
as §1

The nature of assay [11]: qHTS of pediatric cancer cell lines to identify multiple opportunities for drug repurposing: Confirmatory screen for Rh41 cells (AID 1347123).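 For activity change, negative = cytotoxic: plate controls were DMSO for no effect and bortezomib for full effect.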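 Note: 48 h compound exposure; nearly all actives have a fitted effect of over 60% in size.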 A digest of the protocol:
as §1

The nature of assay [12]: qHTS of pediatric cancer cell lines to identify multiple opportunities for drug repurposing: Confirmatory screen for RD cells (AID 1347124).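 Note: cells exposed to compound for 48 h before viability readout; nearly all actives have a fitted effect of over 65% in size.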 In outline: as §1
A short description of assay [13]: qHTS of pediatric cancer cell lines to identify multiple opportunities for drug repurposing: Confirmatory screen for Rh18 cells (AID 1347125). For activity change, negative = cytotoxic: % is set by controls: 0 for no effect and ±100 for the full control effect. Note: nearly all actives have a fitted effect of over 55% in size. In outline: as §1
Assay [14] in a line: qHTS of pediatric cancer cell lines to identify multiple opportunities for drug repurposing: Confirmatory screen for Rh30 cells (AID 1347126). Note: nearly all actives have a fitted effect of over 55% in size. In outline: as §1
Assay [15] is described as follows: qHTS of pediatric cancer cell lines to identify multiple opportunities for drug repurposing: Confirmatory screen for SK-N-MC cells (AID 1347111).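 For activity change, negative = cytotoxic: plate controls were DMSO for no effect and bortezomib for full effect.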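 Note: cells exposed to compound for 48 h before the readout; nearly all actives have a fitted effect of over 70% in size.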 A digest of the protocol: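 SK-N-MC cells at 500-1,000 cells/well in growth media were pre-incubated 5 h, then exposed to compounds at 11-point dilutions for 48 h at 37 degrees C, 5% CO2. Viability was read as CellTiter-Glo luminescence.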

A short description of assay [16]: qHTS of pediatric cancer cell lines to identify multiple opportunities for drug repurposing: Confirmatory screen for LAN-5 cells (AID 1347113). Note: nearly all actives have a fitted effect of over 65% in size. A digest of the protocol:
as §1

The nature of assay [17]: qHTS of pediatric cancer cell lines to identify multiple opportunities for drug repurposing: Confirmatory screen for DAOY cells (AID 1347114). For activity change, negative = cytotoxic: % is set by controls: 0 for no effect and ±100 for the full control effect. Note: nearly all actives have a fitted effect of over 65% in size. A digest of the protocol: as §2
Assay [18] is described as follows: qHTS of pediatric cancer cell lines to identify multiple opportunities for drug repurposing: Confirmatory screen for NB-EBc1 cells (AID 1347115). Note: nearly all actives have a fitted effect of over 45% in size. A digest of the protocol:
as §1

Assay [19] can be described thus: qHTS of pediatric cancer cell lines to identify multiple opportunities for drug repurposing: Confirmatory screen for TC32 cells (AID 1347118). Note: nearly all actives have a fitted effect of over 65% in size. In outline: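 TC32 cells, 500-1,000/well in growth medium, compound-treated 48 h at 37 °C; viability from CellTiter-Glo luminescence. Primary screen: MIPE 11-point (0.78 nM–46 µM final), NPC 8-point (0.59 nM–46 µM final); confirmatory at 11-point dilutions.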

The nature of assay [20]: qHTS of pediatric cancer cell lines to identify multiple opportunities for drug repurposing: Confirmatory screen for U-2 OS cells (AID 1347122). Note: nearly all actives have a fitted effect of over 65% in size. A digest of the protocol: as §1
Potency is the fitted concentration of half-maximal effect.

On to `COc1ccc(-n2nc(C(N)=O)c3c2C(=O)N(c2ccc(N4CCCCC4=O)cc2)CC3)cc1`, for which the Potency result in assay [1], in assay [2], in [3], in assay [4], in [5] and in assay [6] was “inactive” in each case. In addition, the Potency result in [8], in assay [9], in assay [10] and in [13] was “inactive” each time. Moreover, the Potency in assay [7] was 2.33 µM (active); in assay [11] it was 0.233 µM (active); in assay [12] it was 1.31 µM (active); in assay [14], 0.147 µM (active).

Regarding `CNC(=O)c1ccc(N2C(=S)N(c3cnc(C#N)c(C(F)(F)F)c3)C(=O)C23CCC3)cc1F`, the Potency was 3.72 µM (active) in assay [1], 1.66 µM (active) in assay [2] and 1.48 µM (active) in assay [3]. Besides, the Potency entry in assay [4], in assay [5], in assay [15], in [6], in assay [16] and in [17] was “inactive” throughout. In addition, the Potency entry in [18], in assay [7], in assay [8], in assay [19], in assay [9] and in assay [10] was “inactive” throughout. The Potency result in assay [20], in assay [11], in [12], in assay [13] and in [14] was “inactive” each time.

Regarding `C[C@@H](Oc1cc(-c2cnn(C3CCNCC3)c2)cnc1N)c1c(Cl)ccc(F)c1Cl`, the Potency result in assay [1] was “inactive”. The Potency in assay [2] is 18.7 µM (active); in [3], 18.7 µM (active); in assay [4], 5.85 µM (active); in assay [5], 3.29 µM (active); in [15], 5.85 µM (active); in [16] it was 5.85 µM (active). Besides, the Potency was 16.5 µM (active) in assay [18]; 20.8 µM (active) in [8]; 4.65 µM (active) in [19]; 13.1 µM (active) in assay [9]; 18.5 µM (active) in assay [13]; 7.37 µM (active) in [14].

As to `CC1COC2(CCN(c3nc(=O)c4cc(C(F)(F)F)cc([N+](=O)[O-])c4s3)CC2)O1` (stereo unspecified), the Potency result in assay [1], in assay [2] and in [3] was “inactive” in each case.

In the case of `O=C(Nc1cn[nH]c1-c1nc2ccc(CN3CCOCC3)cc2[nH]1)NC1CC1`, the Potency in [1] was 10.5 µM (active); in [3] it was 4.69 µM (active); in assay [15], 1.65 µM (active). Further, the Potency entry in assay [2], in assay [5], in assay [6], in assay [16], in assay [17] and in [18] was “inactive” in each case. For the same molecule, the Potency result in assay [8], in assay [9], in assay [10], in [20], in [11] and in assay [12] was “inactive” each time. Moreover, the Potency entry in assay [13] and in [14] was “inactive” in each case.

With `COc1cc2c(Oc3ccc(NC(=O)C4(C(=O)Nc5ccc(F)cc5)CC4)cc3F)ccnc2cc1OCCCN1CCOCC1`, the Potency in assay [1] was 26.4 µM (active); in [2], 5.9 µM (active); in [3], 4.69 µM (active); in assay [4], 5.22 µM (active); in [5] it was 2.33 µM (active); in assay [15], 3.69 µM (active). The Potency in assay [6] is 13.1 µM (active); in assay [16], 5.22 µM (active); in assay [17] it was 11.7 µM (active); in [7] it was 5.22 µM (active); in [8], 10.4 µM (active); in assay [19], 1.85 µM (active). For the same molecule, the Potency in assay [9] was 7.37 µM (active); in [10] it was 20.8 µM (active); in assay [20], 8.27 µM (active); in assay [11], 7.37 µM (active); in assay [12] it was 10.4 µM (active); in assay [13], 7.37 µM (active).

As for `COc1ccc(CC2c3cc(OC)c(OC)cc3CC[N+]2(C)CCC(=O)OCCCCCOC(=O)CC[N+]2(C)CCc3cc(OC)c(OC)cc3C2Cc2ccc(OC)c(OC)c2)cc1OC` (stereo unspecified), the values for the activity change, negative = cytotoxic in assay [1], in assay [2] and in assay [3] were -1.39% [at 9.22 µM], 18.3% [at 9.22 µM] and 23.2% [at 9.22 µM], respectively.

Consider `Nc1ccc(S(=O)(=O)Nc2ncccn2)cc1`, for which the Potency entry in assay [1], in assay [2] and in assay [3] was “inactive” each time.

As to `O=C1CCC[C@@H]2[C@H]3CCC[N+]4([O-])CCC[C@@H](CN12)[C@@H]34` (stereo partly specified), the Potency result in assay [1], in [2] and in assay [3] was “inactive” each time.

For `Nc1nc(-c2nn(Cc3ccccc3F)c3ncccc23)nc(N)c1N1CCOCC1`, the Potency entry in assay [1], in assay [2] and in assay [3] was “inactive” in each case.

For `NC(=O)Nc1cc(-c2cccc(F)c2)sc1C(=O)N[C@H]1CCCNC1`, the Potency result in assay [1] and in assay [6] was “inactive” in each case. The Potency in assay [2] was 0.833 µM (active); in assay [3], 1.87 µM (active); in assay [5], 1.85 µM (active); in assay [15], 0.414 µM (active); in assay [16] it was 0.827 µM (active); in assay [17], 2.33 µM (active). The Potency in assay [18] was 1.65 µM (active); in assay [7] it was 1.04 µM (active); in assay [8], 0.827 µM (active); in assay [19] it was 0.737 µM (active); in assay [9], 1.04 µM (active); in assay [10] it was 20.8 µM (active). Moreover, the figures for the Potency in [20], in [11] and in assay [13] were 1.17 µM (active), 1.47 µM (active) and 6.57 µM (active), respectively.

Consider `Cn1c(CNc2ccc(C(=N)N)cc2)nc2cc(C(=O)N(CCC(=O)O)c3ccccn3)ccc21`, for which the Potency entry in [1], in [2] and in [3] was “inactive” in each case.

As to `C=CC(=O)Nc1cccc(Oc2nc(Nc3ccc(N4CCN(C)CC4)cc3OC)ncc2Cl)c1`, the Potency result in assay [1] and in [10] was “inactive” in each case. The Potency is 23.5 µM (active) in assay [2]; 0.118 µM (active) in assay [3]; 23.3 µM (active) in assay [4]; 20.8 µM (active) in assay [5]; 13.1 µM (active) in [15]; 11.7 µM (active) in assay [7]. Moreover, the Potency in [8] was 20.8 µM (active); in [19] it was 14.7 µM (active); in assay [9] it was 23.3 µM (active); in assay [11], 16.5 µM (active); in [13] it was 20.8 µM (active); in [14], 13.1 µM (active).
